Source: article PMC12431657, “Discovery and mechanistic insights of dibenzoylmethane as a broad spectrum inhibitor of coronavirus” (PLOS Pathogens, 2025)
Counter-ions that a name gives are not always drawn. Like-named read-outs stand apart in the source and are kept apart here. In all, about 3,300 compounds went through this assay and about 95 (3%) showed an effect of 50% or more. The sample holds strong results, similar compounds and a random draw of the others, so the mix is not that of the screen. Peptide text beside a SMILES is read from it.

Tested on: HCoV-229E
Design: species or system Huh-7; HTS, protection from HCoV-229E induced cell death, luminescent cell viability (CellCounting-Lite 2.0), inhibition rate
Settings: 24 h post infection, 1 h compound pre-incubation, 10 µM, inhibitor

Row | SMILES | 229E Inhibition rate [%] | 229E Inhibition rate (229E Inhibition rate, 24 h) [%]
1 | O=C(O)CNC(=O)/C=C/c1ccccc1 [Cinnamoylglycine] | 41.7 | 
2 | O=C(O)C[C@@](O)(C(=O)O)[C@H](O)C(=O)O [(-)-Hydroxycitric acid] | 12.3 | 
3 | CC(C)=C/C=C1\O[C@@H]2CC(C)=CC(=O)[C@@H]2[C@]1(C)O [Bisabolangelone] | 30 | 
4 | O=Cc1ccc(O)cc1 [p-Hydroxybenzaldehyde] | 10.9 | 
5 | CC(C)=CCC[C@](C)(O[C@@H]1O[C@H](CO)[C@@H](O)[C@H](O)[C@H]1O)[C@H]1CC[C@]2(C)[C@@H]1[C@H](O)C[C@@H]1[C@@]3(C)C[C@@H](O)[C@H](O[C@@H]4O[C@H](CO)[C@@H](O)[C@H](O)[C@H]4O[C@@H]4O[C@H](CO)[C@@H](O)[C@H](O)[C@H]4O)C(C)(C)[C@@H]3CC[C@]12C [Gypenoside XLVI] | 10.6 | 
6 | CC(C)=CCC[C@](C)(O)[C@H]1CC[C@]2(C)[C@@H]1[C@H](O)C[C@@H]1[C@@]3(C)CC[C@H](O)C(C)(C)[C@@H]3[C@@H](O[C@@H]3O[C@H](CO)[C@@H](O)[C@H](O)[C@H]3O[C@@H]3O[C@@H](C)[C@H](O)[C@@H](O)[C@H]3O)C[C@]12C [Ginsenoside Rg2] | 54.2 | 
7 | CC(C)=CCC[C@@](C)(O)[C@H]1CC[C@]2(C)[C@@H]1[C@H](O)C[C@@H]1[C@@]3(C)CC[C@H](O)C(C)(C)[C@@H]3[C@@H](O[C@@H]3O[C@H](CO)[C@@H](O)[C@H](O)[C@H]3O[C@@H]3O[C@@H](C)[C@H](O)[C@@H](O)[C@H]3O)C[C@]12C [20(R)-Ginsenoside Rg2] | 5.2 | 
8 | CC(C)=CCC[C@](C)(O)[C@H]1CC[C@]2(C)[C@@H]1[C@H](O)C[C@@H]1[C@@]3(C)CC[C@H](O)C(C)(C)[C@@H]3[C@@H](O[C@@H]3O[C@H](CO)[C@@H](O)[C@H](O)[C@H]3O[C@@H]3O[C@H](CO)[C@@H](O)[C@H](O)[C@H]3O)C[C@]12C [Ginsenoside Rf] | 28.3 | 
9 | CC(C)=CCC[C@](C)(O)[C@H]1CC[C@]2(C)[C@@H]1[C@H](O)C[C@@H]1[C@@]3(C)C[C@@H](O)[C@H](O[C@@H]4O[C@H](CO)[C@@H](O)[C@H](O)[C@H]4O[C@@H]4O[C@H](CO)[C@@H](O)[C@H](O)[C@H]4O)C(C)(C)[C@@H]3CC[C@]12C [Gypenoside L] | 61.5 | 
10 | CC(C)=CCC[C@@](C)(O)[C@H]1CC[C@]2(C)[C@@H]1[C@H](O)C[C@@H]1[C@@]3(C)C[C@@H](O)[C@H](O[C@@H]4O[C@H](CO)[C@@H](O)[C@H](O)[C@H]4O[C@@H]4O[C@H](CO)[C@@H](O)[C@H](O)[C@H]4O)C(C)(C)[C@@H]3CC[C@]12C [Gypenoside LI] | 0 | 
11 | COc1ccc([C@H]2OC[C@H]3[C@@H]2CO[C@H]3c2ccc(O[C@@H]3O[C@H](CO)[C@@H](O)[C@H](O)[C@H]3O)c(OC)c2)cc1OC [Phillyrin] | 0 | 
12 | COc1cc(C2Oc3ccc([C@H]4Oc5cc(O)cc(O)c5C(=O)[C@@H]4O)cc3OC2CO)ccc1O (some centres unmarked) [Isosilybin] | 0 | 
13 | COc1cc(C2Oc3cc([C@H]4Oc5cc(O)cc(O)c5C(=O)[C@@H]4O)ccc3OC2CO)ccc1O (some centres unmarked) [Silybin] | 13 | 
14 | COc1cc([C@@H]2[C@H]3CO[C@@]4(O)C(=O)[C@@H]2C=C([C@H]2Oc5cc(O)cc(O)c5C(=O)[C@@H]2O)[C@@H]34)ccc1O [Silydianin] | 51.4 | 
15 | COc1cc(O[C@@H]2O[C@H](CO[C@@H]3O[C@H](CO)[C@@H](O)[C@H](O)[C@H]3O)[C@@H](O)[C@H](O)[C@H]2O)c2c(O)c3c(=O)cc(C)oc3cc2c1 [Rubrofusarin gentiobioside] | 20.7 | 
16 | COc1cccc(CCC(=O)O)c1 [3-(3-Methoxyphenyl)propionic acid] | 21.4 | 
17 | O=CC[C@H](O)[C@H](O)CO [Thyminose] | 3.9 | 
18 | C=C[C@H]1[C@H](O[C@@H]2O[C@H](CO)[C@@H](O)[C@H](O)[C@H]2O)OC=C(C(=O)OC)[C@H]1CC(=O)O [Secoxyloganin] | 44.3 | 
19 | CC(C)CCC[C@](C)(O)[C@H]1CC[C@H]2[C@@H]3CC=C4C[C@@H](O)CC[C@]4(C)[C@H]3CC[C@@]21C [20(S)-Hydroxycholesterol] | 57 | 
20 | CC(C)CCC[C@@H](C)[C@H]1CC[C@H]2[C@@H]3CC=C4C[C@@H](O)CC[C@]4(C)[C@H]3CC[C@]12C [Cholesterol] | 13.1 | 
21 | C[C@H](CCCC(C)(C)O)[C@H]1CC[C@H]2[C@@H]3CC=C4C[C@@H](O)CC[C@]4(C)[C@H]3CC[C@]12C [25-Hydroxycholesterol] | 3.1 | 
22 | Nc1ncnc(N[C@@H]2O[C@H](CO)[C@@H](O)[C@H]2O)c1[N+](=O)[O-] [Clitocine] | 17.5 | 

Row | SMILES | 229E Inhibition rate [%] | 229E Inhibition rate (229E Inhibition rate, 24 h) [%]
23 | CC(C)=CCc1c(O[C@@H]2O[C@H](CO)[C@@H](O)[C@H](O)[C@H]2O)cc(O)c2c(=O)c(O[C@@H]3O[C@@H](C)[C@H](O)[C@@H](O)[C@H]3O)c(-c3ccc(O)cc3)oc12 [Epimedoside A] | 15.1 | 
24 | COc1cc2c(cc1OC)[C@@H](Cc1ccc(O)c(Oc3cc4c(cc3OC)CCN(C)[C@@H]4Cc3ccc(O)cc3)c1)N(C)CC2 [Liensinine] |  | 44.3
25 | COc1cc2c(cc1OC)[C@@H](Cc1ccc(O)c(Oc3cc4c(cc3OC)CCN(C)[C@@H]4Cc3ccc(O)cc3)c1)N(C)CC2 [Liensinine (perchlorate)] |  | 8.8
26 | COc1cc2c(cc1OC)[C@@H](Cc1ccc(O)c(Oc3cc4c(cc3OC)CCN(C)[C@@H]4Cc3ccc(O)cc3)c1)N(C)CC2 [Liensinine (Diperchlorate)] |  | 57.2
27 | CCC1=C[C@@H]2CN3CCc4c([nH]c5ccccc45)[C@@](C(=O)OC)(C2)[C@@H]13 [Catharanthine] | 54.2 | 
28 | CC[C@H]1C[C@@H]2CN3CCc4c([nH]c5ccccc45)[C@](C(=O)OC)(C2)[C@H]13 [Coronaridine] | 41.8 | 
29 | CC[C@]1(O)C[C@@H]2CN(CCc3c([nH]c4ccccc34)[C@@](C(=O)OC)(c3cc4c(cc3OC)N(C)[C@H]3[C@@](O)(C(=O)OC)[C@H](OC(C)=O)[C@]5(CC)C=CCN6CC[C@]43[C@@H]65)C2)C1 [Vinblastine (sulfate)] | 30.6 | 
30 | C=C(C)[C@@H]1CC=C(CO)CC1 [(S)-(−)-Perillyl alcohol] | 9.9 | 
31 | C[C@H]1CC[C@@H]2[C@@H](C)[C@H]3[C@H](C[C@H]4[C@@H]5CC=C6C[C@@H](O)CC[C@]6(C)[C@H]5CC[C@]34C)N2C1 [Solanidine] | 24.2 | 
32 | C=C[C@H]1CN2CC[C@H]1C[C@@H]2[C@@H](O)c1ccnc2ccc(OC)cc12 [Quinidine hydrochloride monohydrate] |  | 48.6
33 | C=C[C@H]1CN2CC[C@H]1C[C@@H]2[C@@H](O)c1ccnc2ccccc12 [Cinchonine] | 53.6 | 
34 | C=C[C@H]1CN2CC[C@H]1C[C@H]2[C@H](O)c1ccnc2ccccc12 [Cinchonidine] | 13.4 | 
35 | CC1(C)CCC[C@](C)([C@H]2CC[C@]3(C)[C@@H]2[C@H](O)C[C@@H]2[C@@]4(C)CC[C@H](O)C(C)(C)[C@@H]4[C@@H](O)C[C@]23C)O1 [Panaxatriol] | 15.9 | 
36 | CC(C)=CCCC(C)CCO (centres unmarked) [Citronellol] | 12.8 | 
37 | CC1(C)CC[C@]2(C(=O)O[C@@H]3O[C@H](CO)[C@@H](O)[C@H](O)[C@H]3O)CC[C@]3(C)C(=CC[C@@H]4[C@@]5(C)CC[C@H](O[C@@H]6O[C@H](C(=O)O)[C@@H](O)[C@H](O[C@@H]7OC[C@@H](O)[C@H](O)[C@H]7O)[C@H]6O)C(C)(C)[C@@H]5CC[C@]43C)[C@@H]2C1 [Momordin IIc] | 29.6 | 
38 | CC(C)CCC[C@@H](C)[C@H]1CC[C@H]2[C@@H]3CC=C4C[C@@H](OS(=O)(=O)O)CC[C@]4(C)[C@H]3CC[C@]12C [Cholesteryl sulfate (sodium)] | 7.6 | 
39 | CC(=O)[C@H]1CC[C@H]2[C@@H]3CC=C4C[C@@H](OS(=O)(=O)O)CC[C@]4(C)[C@H]3CC[C@]12C [Pregnenolone monosulfate (sodium)] | 55.9 | 
40 | CC(=O)[C@H]1CC[C@H]2[C@@H]3CC=C4C[C@@H](O)CC[C@]4(C)[C@H]3CC[C@]12C [Pregnenolone] | 40.7 | 
41 | CC1(C)C(=O)[C@]2(C)CC[C@H]1C2 [(-)-Fenchone] | 23.7 | 
42 | C=C1C[C@@]23CC[C@H]4[C@@](C)(CCC[C@@]4(C)C(=O)O[C@@H]4O[C@H](CO)[C@@H](O)[C@H](O[C@@H]5O[C@H](CO)[C@@H](O)[C@H](O)[C@H]5O)[C@H]4O[C@@H]4O[C@H](CO)[C@@H](O)[C@H](O)[C@H]4O)[C@@H]2CC[C@]1(O[C@@H]1O[C@H](CO)[C@@H](O)[C@H](O[C@@H]2O[C@H](CO)[C@@H](O)[C@H](O)[C@H]2O)[C@H]1O[C@@H]1O[C@H](CO)[C@@H](O)[C@H](O)[C@H]1O)C3 [Rebaudioside M] | 19.5 | 
43 | OC[C@H]1O[C@@](CO)(OC[C@@]2(O[C@H]3O[C@H](CO)[C@@H](O)[C@H](O)[C@H]3O)O[C@H](CO)[C@@H](O)[C@@H]2O)[C@@H](O)[C@@H]1O [1-Kestose] | 18.6 | 
44 | CC[C@H](C)[C@@H]1NC(=O)[C@@H]2CCCN2C(=O)[C@@H]2CCCN2C(=O)[C@@H]2CCCN2C(=O)[C@H](CC(C)C)NC(=O)CNC(=O)CNC(=O)[C@H](Cc2ccccc2)NC1=O [Heterophyllin B] (cyclo(FGGLPPPI)) | 12.9 | 
